From PubChem
NCOA1 inh: SRC1 coactivator transcriptional activity inhibitors, primary screen, cell-based, luminescence; inhibition, % at 3.6 µM; Nuclear receptor coactivator 1 (Homo sapiens), Q15788; HEK293 GAL4-SRC1 luciferase reporter; 360,000 tested, 0.12% active;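 active = inhibition above the campaign mean plus 3 SD, with each screening campaign given its own cutoff, cut at about 60% in these data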;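 note: 0% = DMSO treated cells and 100% = gossypol at 36 µM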
NR2F2 inh: NR2F2 transcriptional activity inhibitors, primary screen, cell-based, luciferase reporter, HEK293T, luminescence. COUP transcription factor 2 (Homo sapiens), P24468. inhibition, % at 8.6 µM. HEK293T NGFI-A luciferase reporter. 370,000 tested, 0.7% active. AID 686940, 2013;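 active = inhibition above a per-plate cutoff, mean inhibition of test wells between control levels plus 3 SD, cut at about 38% in these data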;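 note: cells cotransfected with COUP-TFII expression vector driving the NGFI-A reporter; 0% = median of COUP-TF2 test wells and 100% = reporter-only cells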
NCOA3 inh: SRC3 coactivator transcriptional activity inhibitors, primary screen, cell-based, luminescence; inhibition, % at 3.6 µM; HEK293 GAL4-SRC3 luciferase reporter; Nuclear receptor coactivator 3 (Homo sapiens), Q9Y6Q9; 360,000 tested, 0.17% active;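 active = inhibition above a per-campaign cutoff, the mean of all compounds plus 3 SD, cut at about 60% in these data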;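 note: 0% = DMSO-treated cells and 100% = gossypol-treated cells at 36 µM; higher means less SRC3-driven luciferase light from the GAL4 reporter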
SRC2 inh: inhibition of GAL4-SRC2 driven luciferase reporter, primary screen, SRC2 inhibitor project, cell-based, luminescence | Nuclear receptor coactivator 2 (Homo sapiens), Q15596 | HEK293 GAL4-SRC2 luciferase reporter | inhibition, % at 9 µM | 370,000 tested, 0.17% active;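 active = inhibition above the mean inhibition of all tested compounds plus 3 SD, set per campaign, cut at about 52% in these data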;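 note: 0% = DMSO treated cells and 100% = cells given Gossypol at 36 µM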
Target sequence (Q15596 whole entry, looked up, the tested form may be a part): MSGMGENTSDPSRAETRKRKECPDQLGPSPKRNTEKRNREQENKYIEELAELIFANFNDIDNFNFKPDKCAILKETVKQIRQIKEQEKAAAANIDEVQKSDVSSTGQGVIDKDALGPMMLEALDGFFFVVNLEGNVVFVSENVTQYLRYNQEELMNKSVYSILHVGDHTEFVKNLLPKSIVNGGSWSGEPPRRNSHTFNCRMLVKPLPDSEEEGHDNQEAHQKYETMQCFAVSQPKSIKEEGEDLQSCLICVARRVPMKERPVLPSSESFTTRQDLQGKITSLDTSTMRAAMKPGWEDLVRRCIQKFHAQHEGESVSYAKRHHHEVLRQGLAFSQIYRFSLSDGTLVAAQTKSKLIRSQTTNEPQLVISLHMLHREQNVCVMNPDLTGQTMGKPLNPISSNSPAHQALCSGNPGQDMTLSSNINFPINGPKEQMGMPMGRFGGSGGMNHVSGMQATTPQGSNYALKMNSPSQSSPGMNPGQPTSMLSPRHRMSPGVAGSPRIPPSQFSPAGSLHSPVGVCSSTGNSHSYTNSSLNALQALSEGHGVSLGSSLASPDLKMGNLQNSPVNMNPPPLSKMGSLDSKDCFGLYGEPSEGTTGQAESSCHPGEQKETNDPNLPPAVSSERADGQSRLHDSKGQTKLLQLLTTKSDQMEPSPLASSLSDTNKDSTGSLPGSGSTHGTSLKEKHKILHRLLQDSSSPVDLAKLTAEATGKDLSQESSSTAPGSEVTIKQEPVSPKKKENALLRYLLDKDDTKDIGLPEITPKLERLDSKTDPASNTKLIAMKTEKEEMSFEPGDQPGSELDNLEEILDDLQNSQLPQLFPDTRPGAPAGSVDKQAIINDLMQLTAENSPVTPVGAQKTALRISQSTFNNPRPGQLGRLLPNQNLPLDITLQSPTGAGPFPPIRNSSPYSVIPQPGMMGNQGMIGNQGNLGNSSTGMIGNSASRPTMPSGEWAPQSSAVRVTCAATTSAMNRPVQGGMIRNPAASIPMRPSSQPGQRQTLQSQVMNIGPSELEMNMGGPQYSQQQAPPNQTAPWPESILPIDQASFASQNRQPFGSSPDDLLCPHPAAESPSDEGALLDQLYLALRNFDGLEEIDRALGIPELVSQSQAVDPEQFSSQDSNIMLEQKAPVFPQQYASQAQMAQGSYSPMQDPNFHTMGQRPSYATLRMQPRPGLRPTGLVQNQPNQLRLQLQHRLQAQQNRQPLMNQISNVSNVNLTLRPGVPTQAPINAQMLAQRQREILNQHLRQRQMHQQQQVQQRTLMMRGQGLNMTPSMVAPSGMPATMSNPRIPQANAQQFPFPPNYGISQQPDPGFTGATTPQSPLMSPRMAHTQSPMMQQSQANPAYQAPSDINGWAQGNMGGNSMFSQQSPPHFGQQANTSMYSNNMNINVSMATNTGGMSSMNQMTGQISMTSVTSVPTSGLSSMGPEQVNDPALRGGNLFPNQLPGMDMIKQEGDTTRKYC
Gli-Sufu block: Gli-Sufu pathway antagonists, primary screen, luciferase luminescence, Sufu-KO-LIGHT cells, uHTS | Sufu-KO-LIGHT fibroblasts, Gli luciferase reporter luminescence | 340,000 tested, 0.74% active | AID 588413, 2011 | inhibition, % at 5 µM;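 active = inhibition above about 55%, limit read from the data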;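 note: 0% = DMSO-treated cells and 100% = wells with medium but no cells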
LRH-1 inv ag: LRH-1 (NR5A2) inverse agonists, primary screen, cell-based, luminescence, HEK293T, StAR-luciferase reporter; Nuclear receptor subfamily 5 group A member 2 (Homo sapiens), O00482; LRH-1 transfected, 24 h; inhibition, % at 3.6 µM; 360,000 tested, 0.13% active; AID 602396, 2012;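 active = inhibition above the mean inhibition of all tested compounds plus 3 SD, cut at about 73% in these data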;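 note: 0% = DMSO wells and 100% = reporter-only cells lacking LRH-1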
VP16 Luc counter: Gal4-VP16 luciferase reporter inhibitors, counter-screen for COUP-TFII antagonist project, cell-based, luminescence, HEK293; shares compounds with NR2F2 inh; inhibition, % at 8.5 µM; 2,500 tested, 25% active; in the data active = inhibition above about 13%
NR2F2 inh conf: NR2F2 transcriptional activity inhibitors, confirmation, cell-based, luciferase reporter, HEK293, triplicate | shares compounds with NR2F2 inh | 2,500 tested, 45% active | AID 687008, 2013 | inhibition, % at 8.5 µM | HEK293 NGFI-A luciferase reporter, luminescence;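 active = mean inhibition over three repeats above a set limit taken from the earlier primary screen, cut at about 38% in these data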;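 note: 100% = cells given the luciferase reporter alone without the COUP-TF2 vector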
* = called active by the depositor; / = not tested or not shown. In the library only some 1.3% were active in any assay of this set; here they are far more common.

SMILES	NCOA1 inh	NR2F2 inh	NCOA3 inh	SRC2 inh	Gli-Sufu block	LRH-1 inv ag	VP16 Luc counter	NR2F2 inh conf
CC(=O)NC(=S)Nc1ccccc1C(=O)NC1CCCCC1	2	1	13	0	-8	-32	/	/
CN(C(=O)C(C)(C)C)c1ccc(OCC(=O)N2CCc3ccccc3C2)cc1	9	48*	11	19	21	35	11	48*
COCCNC(=O)C[C@H]1CC[C@H]2[C@@H](COc3ccc(NC(=O)Nc4cccc(F)c4)cc3C(=O)N2C)O1	/	-5	/	-15	/	/	/	/
CCCN(CCC)Cc1cc2ccccc2c2c1COC2	-3	6	-2	-12	2	15	/	/
O=C(Nc1ccccc1O)c1ccc(NS(=O)(=O)c2cccc3cccnc23)cc1	-29	40*	-20	-213	33	-8	-43	38*
CC(C)(C)c1ccc(-c2cn(-c3ccc(Br)cc3)c3[n+]2CCCS3)cc1	51	50*	50	21	93*	83*	18*	37
CCc1cccc(OCC(=O)Nc2ccc(C)c(S(=O)(=O)N3CCCCCC3)c2)c1	-10	40*	21	7	23	-9	3	18
CCSc1nnc(Cn2c(=O)sc3ccccc32)n1-c1ccccc1C	-28	28	-3	-1	2	-2	/	/
CCCCOc1ccc(C)cc1CN(CCO)CCO	-14	7	3	-20	4	-6	/	/
COC(=O)C1CN(Cc2ccc(Cl)cc2)CCS(=O)(=O)N1Cc1cn(Cc2ccccc2)nn1 (stereo unspecified)	/	2	/	-6	/	/	/	/
C[C@H](O)[C@@H]1CN2CCc3c([nH]c4c(-c5ccc6c(c5)OCO6)cccc34)[C@@H]2C[C@@H]1N(C)C(=O)c1ccccc1F	/	-11	/	6	/	/	/	/
Cc1ccc(S(=O)(=O)N2CCc3ccccc3CC2)cc1	23	66*	29	11	27	49	5	50*
Cc1ccc(OCC(=O)c2cc(C)n(CC(F)(F)F)c2C)c([N+](=O)[O-])n1	-24	8	-4	2	3	3	/	/
COc1ccc(C(=O)OCCN2CCN(C3CN(Cc4cn(Cc5cccc(F)c5)nn4)S(=O)(=O)C3)CC2)cc1OC (stereo unspecified)	/	8	/	1	/	/	/	/
N#Cc1ccc(OC[C@@H](O)CN2CCC(C(O)(c3ccccc3)c3ccccc3)CC2)cc1F	/	-1	/	22	/	/	/	/
COC(=O)[C@]12C[C@H](CC(=O)N3CCCC3)C(=O)N(Cc3ccc4c(c3)OCO4)C1=C[C@H](C(C)C)O[C@@H]2C1CC1	/	-4	/	15	/	/	/	/
COc1cccc(/C=N/Nc2ncnc(N)c2[N+](=O)[O-])c1OC	-65	/	-48	/	-44	-117	/	/
O=C(NC1CCCc2c1cnn2-c1ccccc1F)c1ccncc1 (stereo unspecified)	24	63*	14	1	/	38	14*	49*
CCOC(=O)N1CCN(C(=O)CSCC(=O)Nc2nc(-c3ccc(OC)cc3)cs2)CC1	-9	-11	-8	-27	-34	-31	/	/
COc1ccc(-c2cc(C(=O)NN=Cc3ccc(C)s3)[nH]n2)cc1	/	-39	/	-6	/	/	/	/
N#Cc1c(F)cccc1NCc1cccnc1	-24	-11	-10	-12	-10	0	/	/
Cc1cc(/C=C2\SC(=S)N(C)C2=O)c(C)n1-c1ccccc1O	-14	43*	-7	13	2	-2	-107	13
NC(=O)C1CCN(c2ncc(Br)s2)CC1	/	-8	/	/	/	/	/	/
Cc1nc2ccc(NC(=O)c3cccs3)cc2c(=O)n1Cc1ccc(Cl)cc1	28	59*	37	10	8	51	8	46*
Cc1nc(SCC(=O)Nc2nc3ccccc3s2)c(C#N)c(C)c1C	90*	99*	91*	85*	90*	88*	91*	109*
SMILES	NCOA1 inh	NR2F2 inh	NCOA3 inh	SRC2 inh	Gli-Sufu block	LRH-1 inv ag	VP16 Luc counter	NR2F2 inh conf
C=CCN1C(=O)[C@@H](CC(=O)NCC2CCCCC2)[C@]2(C(=O)OCC)CCCCC/C=C/12	/	0	/	-21	/	/	/	/
Cc1ccc(NC(=O)NNC(=O)CSC2CCc3ccccc32)c(C)c1 (stereo unspecified)	/	12	/	-29	/	/	/	/
Cc1ccc(Cl)cc1N1CCN(C(=O)COc2ccc(S(=O)(=O)NC(C)C)cc2)CC1	18	38*	1	-4	8	-12	1	39*
CN(C(=O)[C@@H](C1CC1)[C@@H](O)c1ccc2ccccc2c1)c1ccccc1	/	8	/	9	/	/	/	/
Nc1ccc(-c2cc3ccccc3c(=O)o2)cc1	19	73*	26	74*	31	-20	42*	34
O=C1c2cccc(OCC(=O)N3CCCc4ccccc43)c2CCN1Cc1cccnc1	15	40*	23	9	24	7	7	20
Cc1nc(N2CCN(C(=O)c3ccco3)CC2)c2c3c(sc2n1)CCCC3	2	8	1	1	16	-15	/	/
CCc1cccc(CC)c1NC(=O)CSc1nc2ccc(N3C(=O)C4C5C=CC(C5)C4C3=O)cc2s1 (stereo unspecified)	13	39*	3	3	20	-1	-6	17
COc1ccc(C(=O)NNC(=O)CCC(=O)Nc2ccc(C)cc2C)cc1	-7	-19	3	0	4	2	/	/
CCN(c1ccc(OC)cc1)c1ncnc2nc[nH]c12	66*	38*	49	49	-25	22	3	17
c1ccc2c(c1)Nc1ccncc1S2	-4	38*	35	20	4	-3	4	14
CCc1nc2ccc(C(=O)Nc3cccc(NS(C)(=O)=O)c3)cn2c1N(C)C(=O)Cc1ccccc1	10	16	10	16	/	7	/	/
